Test results: ChEMBL document CHEMBL4513216, “Probing the Open Global Health Chemical Diversity Library for Multistage-Active Starting Points for Next-Generation Antimalarials” (ACS Infect Dis, 2020)
The campaign covered roughly 69,000 compounds. About 8,600 (12%) showed an effect of 50% or more. The entries come from a sample that favours strong results as a whole.

These molecules were tested on Plasmodium berghei (assay: Screen against P. berghei liver stage (PbLuc), transformed with Luciferase, at 10uM). Settings: tested at 10 uM.
Format: functional, HepG2

| SMILES | INHIBITION [%] |
| --- | --- |
| Cc1ccc(C(CCNCCCN(C)C)C2CCOC(C)(C)C2)cc1 (centres undefined) | 32.3 |
| CCOC(=O)C1CCN(C(=O)c2cc(Br)ccc2-n2cnnn2)CC1 | 17.6 |
| CN(C)C(=O)N1CCOCC2(CCN(c3ccccn3)C2)C1 (centres undefined) | -3.1 |
| CCn1cc2c(n1)CN(Cc1ccc(C)o1)CC2COCC1CC1 (centres undefined) | 63.7 |
| CN(Cc1csc(-c2ccccc2)n1)Cc1ncccc1C(=O)O | 25.5 |
| c1cc(-c2nc(CN3CCc4c(ncn4C4CC4)C3)cs2)cs1 | 22.6 |
| O=C(NC1CC1)c1nc(Cn2c(C(F)F)nc3ccccc32)no1 | 54.8 |
| CN1CCC/C1=N\S(=O)(=O)c1ccc(NC(=O)c2ccc(F)cc2)cc1 | 41.4 |
| CN(C)CCN1CCC2[C@@H]1CCN2Cc1ccc2c(c1)OCO2 (some centres undefined) | -9.74 |
| CN(CCN1CCCC1)c1nccc(N2CCN[C@H]3CS(=O)(=O)C[C@H]32)n1 | 45.3 |
| COc1nn(C)c2c1CCCN(C(=O)c1c[nH]cn1)C2 | 14 |
| CC(C)[C@H](N)C(=O)N1CCCC(C2=Nc3ccccc3S(=O)(=O)N2)C1 (some centres undefined) | 26.4 |
| c1cnc(N2CCOCC3(CCCN(CC4CCOCC4)C3)C2)nc1 (centres undefined) | -4.88 |
| Cn1ccnc1CN1CCOC(Cc2ccccc2)C1 (centres undefined) | 0.696 |
| Cc1cccc(C2(CNC(=O)CCNS(C)(=O)=O)CCCC2)c1 | 67.5 |
| Cc1ccccc1N1CC(C)N(C(=O)CCn2cccn2)CC1=O (centres undefined) | 64.5 |
| Cc1occc1C(=O)N(CCN(C)C)Cc1ccccn1 | 51.3 |
| Cn1nc(COc2cccnc2)c2c1CCN(Cc1ccco1)C2 | 31.4 |
| OC1(c2ccc(F)cc2)CCN(Cc2ccccc2N2CCCC2)CC1 | 43.4 |
| Cn1cccc1C(=O)N1C[C@@H]2C[C@@H](c3nc(C4CC4)cs3)O[C@@H]2C1 | -5.08 |
| Cc1cc(Oc2ccc(NC(=O)C3CC3)cc2)cc(C2CCNCC2)n1 | 10.535 |
| Cc1nc(C(=O)NCc2ccc(N3CCNC(=O)C3)c(F)c2)cs1 | -11.7 |
| O=S(=O)(Cc1ccccc1)c1nnc(N2CCOCC2)s1 | 0 |
| Cc1ccc(F)c(NC(=O)CCC(=O)N(C)Cc2nc(C)c[nH]2)c1 | 53.9 |
| Cc1noc(C)c1CN1CCc2ncc(CN3CCCC3)n2CC1 | 40.8 |

| SMILES | INHIBITION [%] |
| --- | --- |
| CCN(CC)C(=O)CN1CCCC1c1nc(C)c2c(n1)N(C)C(=O)CC2 (centres undefined) | -0.55 |
| CC(C)CNC(=O)Cc1cnc(-n2cccc2)s1 | 28.3 |
| CCCn1ccnc1CN1CCCC1c1cccc(-n2ccnc2)n1 (centres undefined) | 42.4 |
| CCc1cc(N(C)Cc2ncc[nH]2)nc(N2CCOCC2)n1 | 25.8 |
| NCCCC(=O)NCC1(O)CCCN(c2ccnc3cccnc23)C1 (centres undefined) | 4.35 |
| Cc1ccc(S(=O)(=O)c2ncccc2CN2CCOCC2)cc1 | 37.8 |
| COc1ccc(CN2CCC(c3nnc(-c4scnc4C)o3)CC2)cc1 | 54.5 |
| CCC(CC)C(=O)NCc1c(C)nn(C)c1N1CCCN(C)CC1 | 24.6 |
| CNC(=O)C1(c2cnccn2)CCCN1C(=O)c1ccccc1C (centres undefined) | 30.4 |
| O=C(Cc1cccc(F)c1)N1CCn2cc(Cn3cccn3)nc2C1 | 26.4 |
| O[C@@H]1CC(CNCC2CCCC2)(COc2cccnc2)C[C@@H]1O (some centres undefined) | -23.9 |
| OC1CCN(Cc2c(-c3ccco3)[nH]c3ncccc23)CC1 | 32.3 |
| O=C(NCCCNC(=O)c1ccc(F)cc1F)c1cccc(O)c1 | -2.61 |
| O=C(c1scc2c1OCCO2)N1CCOC(Cc2ccc(F)cc2)C1 (centres undefined) | 0.72 |
| CC(=O)N1CCCN(C(=O)c2oc(Br)cc2C)CC1 | 58.5 |
| COCCn1cc2c(n1)C(CNS(C)(=O)=O)OCC2 (centres undefined) | -31 |
| COc1cccc(CNC(C)Cn2cccn2)c1OC (centres undefined) | 20.9 |
| CC(C)(C)c1ncc(S(C)(=O)=O)c(C2CCCNC2)n1 (centres undefined) | 25.3 |
| Cc1ccc(OCC(=O)N2CCCC(n3nc(C)nc3C)C2)cc1 (centres undefined) | 25.1 |
| CCN1C(=O)[C@H]2CN(CC(C)C)C[C@H]2C12CCN(S(C)(=O)=O)CC2 | 20.1 |
| O=C(CCCNCc1ccccc1)N1CCCn2cncc2C1 | 30.9 |
| Cc1ccc(CN(CCCN2CCOCC2)Cc2cnn(C)c2)o1 | 30.15 |
| O=C1CC2(CCCC2)CN1CCOc1ccc(F)cc1 | -144 |
| Cc1cccc(CN(Cc2ccccn2)S(=O)(=O)N(C)C(C)C)c1 | -12.4 |
| Cn1c(Cn2ccnc2)nnc1C1CCN(C(=O)c2ccncc2)CC1 | -22.1 |

| SMILES | INHIBITION [%] |
| --- | --- |
| CCc1ccc(CNc2cc(-c3ccoc3C)nn2CCO)o1 | 54.4 |
| Cc1noc(CNC(=O)CN(C)c2nc3c(F)cccc3s2)n1 | 47 |
| CC(O)CN1CCN(Cc2cccc(C(=O)N3CCCCC3)c2)CC1 (centres undefined) | 37.9 |
| COc1cccc(COCC(=O)N2CCCN(CC(N)=O)CC2)c1 | -101 |
| CN(Cc1ccc(-n2cccn2)cc1)C[C@@H]1CCCN2CCCC[C@H]12 | 70 |
| O=C(O)c1ccccc1C1CCN(C2CCN(c3ccccc3)CC2)C1 (centres undefined) | 35.1 |
| CC(Cn1cccn1)NC(=O)c1ccsc1 (centres undefined) | 15.7 |
| Cc1nccn1C1CCCN(C(=O)COC2CCCC2)C1 (centres undefined) | 39.735 |
| CN(Cc1n[nH]c2c1CCCC2)c1nc(C2CC2)nc2c1CCNCC2 | 62.8 |
| O=C(Cc1ccc2c(c1)CCCC2)Nc1cccnc1N1CCSCC1 | 53.5 |
| CC(C)(C)c1n[nH]c(C2CN(CCc3ccncc3)CCO2)n1 (centres undefined) | 57.5 |
| O=C(C1CCCc2[nH]ncc21)N1CCCC1 (centres undefined) | 17.4 |
| CCCc1n[nH]c(C2CN(C(=O)c3cccnc3N(C)C)CCO2)n1 (centres undefined) | 16.9 |
| COc1ccc(OC2CCN(C(=O)C3CCCN(C)C3)CC2)cc1 (centres undefined) | 67.5 |
| Cn1cc(CN2Cc3cn(C)nc3C(COCC3CC3)C2)cn1 (centres undefined) | 34.6 |
| COc1cccc(CNCc2ccc(F)cc2Cl)c1O | -38 |
| Cc1nc(C)n(CC2CCCN2CCc2ccncc2)n1 (centres undefined) | -21.985 |
| Cn1ccnc1CN1CCCCC1c1nc(-c2ccccc2)no1 (centres undefined) | 30.4 |
| CCC[C@@H]1CN(c2cncc(C(=O)N3CCOCC3)n2)C[C@H]1N(C)C | -31.7 |
| Cc1c(C(=O)O)sc2nc(Cc3ccccc3)nc(N)c12 | -2.27 |
| CC(C)Sc1ncccc1C(=O)NCc1ccc(O)cc1 | 60.7 |
| CCSCc1nc(O)c2nnn(C3CCN(Cc4ccoc4)CC3)c2n1 | 18.39 |
| CCc1cnc(N2C[C@@H]3C[C@H](C(=O)N4CCOCC4)[C@H](C2)O3)nc1 | 28.5 |
| Cc1cccc(CN2CCc3[nH]nc(C(=O)N(C)C)c3C2)n1 | -45.5 |
| CCCc1cc(=O)[nH]c(-c2ccccc2CN(C)CCC(C)C)n1 | 36.6 |

| SMILES | INHIBITION [%] |
| --- | --- |
| CN(C)C(=O)CN1CCC2(COCc3cnc(-c4ccccc4)nc32)C1 (centres undefined) | 91 |
| COCCN1CCC(CNc2nc3ccccc3o2)CC1 | 61 |
| O=C(Cc1ccccn1)N1C[C@H](OCc2cccnc2)[C@H]2COC[C@H]21 | -31 |
| O=C(Nc1ccccc1)N1C[C@@H]2C[C@H](C(=O)N3CCOCC3)[C@H](C1)O2 | 55.4 |
| CSCc1ccc(N(C)CC2CCCN(C(C)C)C2)nc1 (centres undefined) | -43.1 |
| O=C(c1cnc(Nc2ccccc2)nc1)N1CCS(=O)(=O)CC1 | 27.4 |
| Cc1cccc(CN2C[C@@H]3CN(C(=O)c4ccnnc4)C[C@@H]3C2=O)c1 | 4.61 |
| Cc1nc(C)n(CC2CCCCN2CC(=O)NC(C2CC2)C2CC2)n1 (centres undefined) | -24.2 |
| CCOCc1cnc2n1CCN(Cc1cccs1)C2C (centres undefined) | -10.5 |
| CC(C)Cc1nc(CN2CCOC(Cn3cccn3)C2)no1 (centres undefined) | 28.8 |
| Cc1csc(N2CCN(C(=O)c3cc(C4CC4)[nH]n3)CC2)n1 | 12 |
| OCC1CCCCN1c1ccc(-c2nc(-c3ccccc3F)no2)cn1 (centres undefined) | 91.8 |
| CC(C)N1CCC(NCc2cccnc2N(C)Cc2ccccc2)CC1 | 37.8 |
| Cc1ccc(C(=O)NS(=O)(=O)Cc2ccccc2)cc1S(C)(=O)=O | 1.98 |
| Cn1ccc(C(=O)N2CCCC2c2cc(CCO)[nH]n2)n1 (centres undefined) | 28.69 |
| O=C(O)CC(CC(=O)NCc1ccsc1)c1cccs1 (centres undefined) | -24 |
| NC(=O)c1c(SCCN2CCOCC2)sc2c(O)cc(=O)[nH]c12 | 20 |
| CN(C1CCCC1)C(C)(C)C(=O)NCCS(C)(=O)=O | 42.4 |
| O=C(Cc1ccc(F)c(Br)c1)NC1CCN(CC(F)F)CC1 | -60.4 |
| OCCNc1cc(N2CCC(n3cc(C4CCCC4)nn3)CC2)ncn1 | 28 |
| Cc1ccc(NC2CCN(C(=O)Cn3nc(C)cc3C)CC2)nn1 | 3.81 |
| CN1CCC(N(Cc2ccco2)S(=O)(=O)c2cc(Br)ccc2Br)CC1 | 69.8 |
| O=c1cccnn1CC1CN(CC2CCCC2)Cc2nccn2C1 (centres undefined) | -23.1 |
| CCCc1nnc(NC(=O)NC(CCO)c2cccs2)s1 (centres undefined) | -26.8 |
